Data on 20 molecules can be found in PubChem BioAssay AID1117306 (National Center for Advancing Translational Sciences (NCATS), 2015).

For this assay the following is noted: Ebola virus entry assay, blue channel imaging.

Active and inactive are the calls of the source. Calls come from the whole dose curve.

Usually AC50 stands for the midpoint of the concentration-response curve, whichever way the signal moves. As to `CC[C@]1(O)C[C@H]2CN(CCc3c([nH]c4ccccc34)[C@@](C(=O)OC)(c3cc4c(cc3OC)N(C=O)[C@H]3[C@@](O)(C(=O)OC)[C@H](OC(C)=O)[C@]5(CC)C=CCN6CC[C@]43[C@@H]65)C2)C1`, the AC50 was 0.153 µM (active).
For `COc1cccc2c1C(=O)c1c(O)c3c(c(O)c1C2=O)C[C@@](O)(C(C)=O)C[C@H]3O[C@H]1C[C@H](N)[C@H](O)[C@H](C)O1`, the AC50 was 3.43 µM (active).
In the case of `CO[C@H]1C[C@@H]2CC[C@@H](C)[C@@](O)(O2)C(=O)C(=O)N2CCCC[C@@H]2C(=O)O[C@H]([C@@H](C)C[C@@H]2CC[C@H](O)[C@H](OC)C2)CC(=O)[C@H](C)C=C(C)[C@@H](O)[C@@H](OC)C(=O)[C@H](C)C[C@H](C)C=CC=CC=C1C`, the molecule was called inactive.
For the molecule `C[C@@H]1O[C@@H](O[C@H]2CC[C@@]3(C)[C@H](CC[C@@H]4[C@H]3C[C@@H](O)[C@]3(C)[C@@H](C5=CC(=O)OC5)CC[C@]43O)C2)C[C@H](O)[C@@H]1O[C@H]1C[C@H](O)[C@H](O[C@H]2C[C@H](O)[C@@H](O)[C@@H](C)O2)[C@H](C)O1` (stereo in doubt), the call was inactive.
As for `CC[C@H]1OC(=O)[C@H](C)[C@@H](O[C@H]2C[C@@](C)(OC)[C@@H](O)[C@H](C)O2)C(C)[C@@H](O[C@@H]2O[C@H](C)C[C@H](N(C)C)[C@@H]2O)[C@](C)(OC)C[C@@H](C)C(=O)[C@H](C)[C@@H](O)[C@]1(C)O` (stereo not given in full), the concentration at half-maximal activity (AC50) is 6.85 µM (active).
Take `COC(=O)Nc1nc2ccc(C(=O)c3ccccc3)cc2[nH]1`: the call was inactive.
As for `CCCNCC(O)COc1ccccc1C(=O)CCc1ccccc1` (stereo not given), the AC50 is 9.68 µM (active).
As for `CCCSc1ccc2nc(NC(=O)OC)[nH]c2c1`, the call was inactive.
In the case of `CC[C@H]1OC(=O)[C@H](C)[C@@H](O[C@H]2C[C@@](C)(OC)[C@@H](O)[C@H](C)O2)[C@H](C)[C@@H](O[C@@H]2O[C@H](C)C[C@H](N(C)C)[C@@H]2O)[C@](C)(O)C[C@@H](C)CN(C)[C@H](C)[C@@H](O)[C@]1(C)O`, the AC50 is 4.32 µM (active).
With `CCCCc1oc2ccc(NS(C)(=O)=O)cc2c1C(=O)c1ccc(OCCCN(CCCC)CCCC)cc1`, the AC50 was 4.85 µM (active).
Consider `CC[C@]1(O)C[C@@H]2CN(CCc3c([nH]c4ccccc34)[C@@](C(=O)OC)(c3cc4c(cc3OC)N(C)[C@H]3[C@@](O)(C(=O)OC)[C@H](OC(C)=O)[C@]5(CC)C=CCN6CC[C@]43[C@@H]65)C2)C1`, for which the AC50 is 0.137 µM (active).
For `COC(=O)Nc1nc2ccc(C(=O)c3cccs3)cc2[nH]1`, the AC50 was 0.611 µM (active).
With `CO[C@H]1C[C@@H]2CC[C@@H](C)[C@@](O)(O2)C(=O)C(=O)N2CCCC[C@@H]2C(=O)O[C@H]([C@H](C)C[C@@H]2CC[C@H](OCCO)[C@H](OC)C2)CC(=O)[C@H](C)C=C(C)[C@@H](O)[C@@H](OC)C(=O)[C@H](C)C[C@H](C)C=CC=CC=C1C`, the outcome was inactive.
In the case of `CN1CCN(CCCN2c3ccccc3Sc3ccc(C(F)(F)F)cc32)CC1`, the AC50 was 9.68 µM (active).
In the case of `NCCCC(O)(P(=O)(O)O)P(=O)(O)O`, the outcome was inactive.
The same measure, in the same setting: to `Cc1nnc(C(C)C)n1C1C[C@H]2CC[C@@H](C1)N2CC[C@H](NC(=O)C1CCC(F)(F)CC1)c1ccccc1` (stereo not given in full) belongs “inactive”.
Take `CCC1=C[C@@H]2CN(C1)Cc1c([nH]c3ccccc13)[C@@](C(=O)OC)(c1cc3c(cc1OC)N(C)[C@H]1[C@@](O)(C(=O)OC)[C@H](OC(C)=O)[C@]4(CC)C=CCN5CC[C@]31[C@@H]54)C2`: the concentration at half-maximal activity (AC50) was 0.153 µM (active).
For the molecule `COC1=CC(=O)C[C@@H](C)[C@]12Oc1c(Cl)c(OC)cc(OC)c1C2=O`, the result was inactive.
`CN(C)CCOc1ccc(/C(=C(/CCCl)c2ccccc2)c2ccccc2)cc1`: the AC50 is 1.37 µM (active).
On to `CCN(CC)CCNC(=O)c1c(C)[nH]c(/C=C2\C(=O)Nc3ccc(F)cc32)c1C`, for which the AC50 is 3.06 µM (active).
